Drawing on PubChem BioAssay (Tox21), this text covers Potency for 40 compounds.

Activity calls are given as the source filed them. Entries that show only a call come without a potency. The call rests on the fitted dose curve.
Potency means the concentration at half of the fitted maximal effect.

Muscarinic acetylcholine receptor M1 (Homo sapiens), sequence (P11229 whole entry, looked up): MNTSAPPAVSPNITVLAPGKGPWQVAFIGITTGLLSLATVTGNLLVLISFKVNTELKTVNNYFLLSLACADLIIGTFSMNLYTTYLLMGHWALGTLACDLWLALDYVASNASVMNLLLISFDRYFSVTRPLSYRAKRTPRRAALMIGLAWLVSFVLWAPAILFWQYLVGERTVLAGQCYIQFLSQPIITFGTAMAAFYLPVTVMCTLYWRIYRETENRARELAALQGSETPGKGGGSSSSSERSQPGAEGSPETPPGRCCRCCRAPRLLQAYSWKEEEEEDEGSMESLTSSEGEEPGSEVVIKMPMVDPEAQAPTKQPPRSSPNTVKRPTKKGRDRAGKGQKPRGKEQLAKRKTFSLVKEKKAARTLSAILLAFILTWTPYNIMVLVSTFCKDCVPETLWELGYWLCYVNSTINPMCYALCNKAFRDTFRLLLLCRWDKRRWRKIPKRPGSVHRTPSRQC

For this assay, the target named is Muscarinic acetylcholine receptor M1 (Homo sapiens) (UniProt P11229). The assay is described as follows: Cholinergic receptor muscarinic 1 (CHRM1) small molecule agonists, cell-based qHTS assay (AID 1963589). Further: nearly all actives have a fitted effect of over 35% in size. The conditions noted are these: CHRM1-CHO cells, agonist mode, calcium flux fluorescence; series mostly up to 76.8 µM. The source says:
National Center for Advancing Translational Sciences [NCATS]
Division of Preclinical Innovation [DPI]
U.S. Environmental Protection Agency [EPA]
National Institutes of Environmental Health Sciences [NIEHS]
National Toxicology Program [NTP]
U.S. Food and Drug Administration [FDA]
The CHRM1 is a muscarinic receptor. This receptor plays a crucial role in learning and memory processes and has long been identified as a promising therapeutic target for the improvement of cognitive decline in Alzheimer's disease (AD). The CHRM1-CHO cell line stably expressing human muscarinic acetylcholine receptor M1 (CHRM1) can be used for screening agonists and antagonists of interactions between CHRM1 and its ligands. The CHRM1-CHO Calcium Flux Assay is a homogeneous fluorescence-based assay for detecting the intracellular calcium level using FDSS kinetic plate reader system.
CHRM1-CHO cells were dispensed at 1000 cells/3uL/well in 1536-well black-clear bottom plates using a Multidrop Dispenser. After the assay plates were incubated at a 37 C/5% CO2 incubator for 18 h, 3 uL of Dye Loading Buffer was transferred to the assay plate by a Flying Reagent Dispenser. The assay plates were incubated at 37 C for 1h. For agonist mode, 23 nL of compounds dissolved in DMSO, positive controls or DMSO only was transferred to the assay plate by a pin tool. […] Each test compound was measured at 15 concentrations in three independent runs.
(qHTS replaces the single test concentration by a dilution series.)
With `C[C@]12CC[C@@H]3c4ccc(OC(=O)N(CCCl)CCCl)cc4CC[C@H]3[C@@H]1CC[C@@H]2O`, the Potency result is “inactive”.

Consider `c1cc[c]([Hg][c]2ccccc2)cc1`, for which the Potency entry is “inactive”.

Turning to `IC(I)=C(I)I`, the Potency entry is “inactive”.

As for `Nc1ccccc1C(=O)OC/C=C/c1ccccc1`, the Potency entry is “inactive”.

Turning to `COc1cc(OC)c(OC)cc1C=O`, the Potency entry is “inactive”.

Turning to `CN(N=O)c1ccc([N+](=O)[O-])cc1`, the Potency entry was “inactive”.

Regarding `CC(C)CC(C)Nc1ccc(Nc2ccccc2)cc1` (stereo not given), the Potency entry is “inactive”.

`O=c1[nH]c(Cl)c(Cl)cc1Cl`: the Potency result is “inactive”.

With `Cc1c([N+](=O)[O-])c(C)c([N+](=O)[O-])c(C(C)(C)C)c1[N+](=O)[O-]`, the Potency entry is “inactive”.

As to `Nc1ccc(Cl)cc1C(=O)c1ccccc1`, the Potency result was “inactive”.

For the compound `CCCN(CCC)c1c([N+](=O)[O-])cc(S(C)(=O)=O)cc1[N+](=O)[O-]`, the Potency result is “inactive”.

Regarding `CC1Sc2c(C(=O)O)c(=O)c3cc(F)c(N4CCNCC4)cc3n21` (stereo not given), the Potency result was “inactive”.

Regarding `CNC(=O)Oc1cc(C)c(SC)c(C)c1`, the Potency result was “inactive”.

For `CCC[N+](CCC)(CCC)CCC`, the Potency entry is “inactive”.

With `N[C@@H](Cc1ccc(Oc2cc(I)c(O)c(I)c2)c(I)c1)C(=O)O`, the Potency entry was “inactive”.

As to `CCCCCCCCCC(=O)O[C@H]1CC[C@H]2[C@@H]3CCC4=CC(=O)CC[C@@H]4[C@H]3CC[C@]12C`, the Potency entry is “inactive”.

For the compound `CCCN(CC1CC1)c1c([N+](=O)[O-])cc(C(F)(F)F)cc1[N+](=O)[O-]`, the Potency result was “inactive”.

On to `NC(=O)C(Cl)Cl`, for which the Potency entry is “inactive”.

On to `C=CC(=O)OCC`, for which the Potency result is “inactive”.

Regarding `CCC[CH2][Sn]([CH2]CCC)([CH2]CCC)[CH2]CCC`, the Potency entry was “inactive”.

For `CO/N=C(/C(=O)OC)c1ccccc1COc1ccccc1C`, the Potency entry is “inactive”.

Take `c1coc(-c2nc3ccccc3[nH]2)c1`: the Potency entry was “inactive”.

With `CCCCC(CC)COC(=O)OOC(C)(C)C` (stereo not given), the Potency entry was “inactive”.

Regarding `CC(=O)[O][Sn]([c]1ccccc1)([c]1ccccc1)[c]1ccccc1`, the Potency was 24.5 µM (active).

`N#CC(O)c1ccccc1` (stereo not given): the Potency result was “inactive”.

`CCC(C)c1cc([N+](=O)[O-])cc([N+](=O)[O-])c1OC(=O)C=C(C)C` (stereo not given): the Potency entry is “inactive”.

For `C[N+](C)(C)CCOC(=O)C(O)(c1ccccc1)c1ccccc1`, the Potency result was “inactive”.

Regarding `O=C(NC(=O)c1c(F)cccc1F)Nc1cc(Cl)c(Oc2ncc(C(F)(F)F)cc2Cl)c(Cl)c1`, the Potency result was “inactive”.

Consider `CCC(COC(=O)c1cc(OC)c(OC)c(OC)c1)(c1ccccc1)N(C)C` (stereo not given), for which the Potency result was “inactive”.

Regarding `CC(Cl)C(C)Cl` (stereo not given), the Potency result was “inactive”.

Consider `O=[N+]([O-])c1cc(Cl)c(Cl)cc1Cl`, for which the Potency entry is “inactive”.

As for `Oc1ccc(C2(c3ccc(O)cc3)c3ccccc3-c3ccccc32)cc1`, the Potency result was “inactive”.

As for `C[N+]1(CCC(C(N)=O)(c2ccccc2)c2ccccc2)CCCCC1`, the Potency result is “inactive”.

Regarding `CC1=C2C[C@H]3[C@@H](CC=C4C[C@@H](O)CC[C@@]43C)[C@@H]2CC[C@]12O[C@@H]1C[C@H](C)CN[C@H]1[C@H]2C`, the Potency entry was “inactive”.

With `O=C(Nc1ccc2[nH]ccc2c1)c1cc2cc(F)ccc2n1Cc1cccc(F)c1`, the Potency entry was “inactive”.

`CNC(=O)O/N=C(\C)C(C)S(C)(=O)=O` (stereo not given): the Potency entry was “inactive”.

`COc1cc(CC(C)N)cc2c1OCO2` (stereo not given): the Potency entry was “inactive”.

On to `ClC=C(Cl)Cl`, for which the Potency result was “inactive”.

As for `CCOP(=S)(OCC)Oc1cc(Cl)c(Br)cc1Cl`, the Potency result is “inactive”.

Turning to `CNC(=O)Oc1ccccc1C(C)C`, the Potency entry is “inactive”.
